Test results: PubChem BioAssay (NCATS)
Inconclusive results are not listed. Activity calls are given as the source filed them. Calls come from the whole dose curve; as a rule, active = well fitted curve in the direction sought with a large enough effect; inconclusive = small, poorly fitted or top-dose-only effect, or another doubt; inactive = no such curve, though single readings can be large; an effect the other way counts as inactive or inconclusive.

Columns and labels:
[1] = target: Calcium and integrin-binding protein 1 (Homo sapiens) (UniProt Q99828); assay: Primary qHTS for Identification of Calcium Integrin Binding Protein 1 (CIB1) Competitor (AID 1508620);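 note: GST tagged CIB1 binding a fluorescein labelled alphaIIb integrin peptide tracer; top concentration of the series differs between compounds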
Outline: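 CIB1-GST (1 uM final) and compound incubated 15 min at room temperature before adding FITC-alphaIIb peptide tracer (100 nM final). Competition for binding read by fluorescence polarization (ex 480, em 540) after another 15 min at room temperature.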

[2] = Primary qHTS for inhibitors of nuclear receptor binding SET domain protein 2 (NSD2) in an isogenic RCH-ACV NSD2 p.E1099K mutant (9B) (AID 1645876); note: nearly all actives have a fitted effect of over 70% in size
[3] = Primary qHTS for inhibitors of nuclear receptor binding SET domain protein 2 (NSD2) in an RCH-ACV wild type WT cells (2C) (AID 1645877); note: nearly all actives have a fitted effect of over 70% in size
% is set by controls: 0 for no effect and ±100 for the full control effect.

Chain of Calcium and integrin-binding protein 1 (Homo sapiens) (Q99828 whole entry, looked up): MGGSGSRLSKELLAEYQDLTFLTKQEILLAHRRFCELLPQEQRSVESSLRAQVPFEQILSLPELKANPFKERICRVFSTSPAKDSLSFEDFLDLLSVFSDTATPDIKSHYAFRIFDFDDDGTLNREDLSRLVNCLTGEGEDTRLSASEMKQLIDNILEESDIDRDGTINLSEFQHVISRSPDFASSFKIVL

CC(C)C1C(OC(=O)/C=C/c2ccccc2)CC2(C)OC2CCC2(C)OC2C1O (stereo not drawn)
inactive: Potency [1] | Potency [2] | Potency [3]

C/C=C1/[C@H](O[C@@H]2O[C@H](CO)[C@@H](O)[C@H](O)[C@H]2O)OC=C(C(=O)OC)[C@H]1CC(=O)OCCc1ccc(O)c(O)c1
inactive: Potency [1] | Potency [2] | Potency [3]

O=S(=O)(O)c1ccc(Nc2ncnc3c2ncn3[C@@H]2O[C@H](CO)[C@@H](O)[C@H]2O)cc1
inactive: Potency [1] | Potency [2] | Potency [3]

CC(=O)O[C@@H]1[C@@H](O)[C@H](C)O[C@@H](O[C@H]2[C@@H]3C=CO[C@@H](O[C@@H]4O[C@H](CO)[C@@H](O)[C@H](O)[C@H]4OC(C)=O)[C@@H]3[C@@]3(CO)O[C@@H]23)[C@@H]1OC(=O)/C=C/c1ccc(O)cc1
inactive: Potency [1] | Potency [2] | Potency [3]

C[C@@H]1CC[C@]2(C(=O)O)CC[C@]3(C)C(=CCC4[C@@]5(C)C[C@@H](O)[C@H](O)[C@@](C)(CO)C5CC[C@]43C)C2[C@H]1C (stereo partly drawn)
inactive: Potency [1] | Potency [2] | Potency [3]

CC[C@H]1OC(=O)[C@H](C)C(=O)[C@H](C)[C@@H](OC2O[C@H](C)C[C@H](N(C)C)[C@H]2O)[C@@H](C)C[C@@H](C)C(=O)/C=C/[C@]1(C)O (stereo partly drawn)
inactive: Potency [1] | Potency [2] | Potency [3]

O=C(OC[C@H]1O[C@@H](Oc2ccccc2CO)[C@H](O)[C@@H](O)[C@@H]1O)c1ccccc1
inactive: Potency [1] | Potency [2] | Potency [3]

CC1(C(=O)O)CC[C@]2(C(=O)OC3OC(CO)C(O)C(O)C3O)CC[C@]3(C)C(=CCC4[C@@]5(C)CC[C@H](OC6OCC(O)C(O)C6OC6OC(CO)C(O)C(O)C6O)C(C)(C)C5CC[C@]43C)C2C1 (stereo partly drawn)
inactive: Potency [1] | activity change, negative = viability loss [2] -7.26% [at 9.23 µM] | activity change, negative = cell killing [3] -0.731% [at 9.23 µM]

CC1CC2OCC3(O)CCC(O)C(C14CC(c1ccoc1)OC4=O)C23CO (stereo not drawn)
inactive: Potency [1] | Potency [2] | Potency [3]

CSCC1OC(n2cnc3c(N)ncnc32)C(O)C1O (stereo not drawn)
inactive: Potency [1] | Potency [2] | Potency [3]

COc1ccc(OC2OC(CO[C@@H]3O[C@@H](C)[C@H](O)[C@@H](O)[C@H]3O)C(O)C(O)C2O)cc1OC (stereo partly drawn)
inactive: Potency [1] | Potency [2] | Potency [3]

C/C=C(/C)C(=O)OC1C(OC(C)=O)C23C(O)OC4(CCC5C6(C)CCC(OC7OC(C(=O)O)C(O)C(OC8OC(CO)C(O)C(O)C8OC8OC(C)C(O)C(O)C8OC8OCC(O)C(O)C8O)C7OC7OC(CO)C(O)C(O)C7O)C(C)(C)C6CCC5(C)C4(C)CC2OC(C)=O)C3CC1(C)C (stereo not drawn)
inactive: activity change, negative = inhibition [1] 3.17% [at 12.4 µM] | activity change, negative = viability loss [2] 4.87% [at 9.23 µM] | activity change, negative = cell killing [3] 3.76% [at 9.23 µM]

CC12CC34CC(O)C5C(CO)(CO)CC(=O)CC5(C)C3CC1C2C4 (stereo not drawn)
inactive: Potency [1] | Potency [2] | Potency [3]

C=C1CC[C@@H]2[C@@](C)(CO[C@@H]3O[C@H](CO)[C@@H](O)[C@H](O)[C@H]3O)[C@H](O)CC[C@@]2(C)[C@@H]1CC/C(C)=C/CO[C@@H]1O[C@H](CO)[C@@H](O)[C@H](O)[C@H]1O
inactive: Potency [1] | Potency [2] | Potency [3]

CC(=O)O[C@@H]1C(=O)C(C)=C(CCC(C)CC(=O)O)[C@@]2(C)CCCC(C)(C)C12 (stereo partly drawn)
inactive: Potency [1] | Potency [2] | Potency [3]

O=C(O)C1(c2ccc(-c3ccc(Cl)c(Cl)c3)c(F)c2)CC1
inactive: Potency [1] | Potency [2] | Potency [3]

CC1=CC(=O)[C@]2(O[C@@H]3O[C@@H](C)[C@H](O)[C@@H](O)[C@H]3O)C=CO[C@@H](O[C@@H]3O[C@H](CO)[C@@H](O)[C@H](O)[C@H]3O)[C@H]12
inactive: Potency [1] | Potency [2] | Potency [3]

CC(=O)OC1C(O)C(C)(O)C(/C=C/C(=O)O)C2(C)CCCC(C)(C)C12 (stereo not drawn)
inactive: Potency [1] | Potency [2] | Potency [3]

C/C(=C\C(=O)C[C@@]12C(=O)O[C@]3(C)CC[C@H]1C[C@H]23)C(N)=O
inactive: Potency [1] | Potency [2] | Potency [3]

CC12CC(c3ccoc3)OC(=O)C1CCC1(C)C2CCC(O)C1(C)O (stereo not drawn)
inactive: Potency [1] | Potency [2] | Potency [3]

C[C@H]1[C@H](C)CC[C@]2(C(=O)OC3OC(CO)C(O)C(O)C3O)CC[C@]3(C(=O)O)C(=CCC4[C@@]5(C)CC[C@H](O[C@@H]6O[C@@H](C)[C@H](OC7OC(CO)C(O)C(O)C7O)[C@@H](O)[C@H]6O)C(C)(C)C5CC[C@]43C)[C@H]12 (stereo partly drawn)
inactive: Potency [1] | activity change, negative = viability loss [2] -7.55% [at 9.23 µM] | activity change, negative = cell killing [3] -2.86% [at 9.23 µM]
